SKKanGAS inh: blocks kanamycin growth of S. pyogenes SKKanGAS strain | inhibition, % at 7.5 µM | hit rate 1.3% among 300,000 | BacTiter-Glo, 6 h;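 active = mean replicate score, as percent of positive control median, at least 50; inconclusive = mean below 50 but one replicate at or above 50; inactive = mean and every replicate below 50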;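 note: strain carries kanamycin resistance gene driven by streptokinase promoter and grows in 40 µg/ml kanamycin; loss of luminescence reflects streptokinase promoter inhibition or plain growth inhibition; 0% = median of DMSO wells and 100% = positive control at its reference dose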
TIM10 inh: growth inhibitors of TIM10 yeast strain | AID 463195 | hit rate 1.4% among 330,000 | inhibition, % at 10 µM | S. cerevisiae TIM10 strain growth, BacTiter-Glo luminescence, 24 h;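 active = inhibition of 40% or more at the single tested concentration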;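 note: wild-type TIM10 isogenic control strain grown at permissive 25 °C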
tim23-1 inh: tim23-1 yeast growth inhibition. inhibition, % at 20 µM. AID 463212. hit rate 1.3% among 330,000. S. cerevisiae tim23-1 growth, BacTiter-Glo luminescence, 24 h;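 active = growth inhibition of the mutant yeast at or above 50%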;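 note: temperature-sensitive mutant grown at 25 °C; plate controls were DMSO-treated mutant yeast for no effect and medium wells lacking yeast for full effect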
NALP3 yeast inh: NALP3 inhibition in yeast; Yeast reconstituted NLRP3/ASC/caspase-1, beta-gal luminescence, 24 h; inhibition, % at 10 µM; hit rate 0.39% among 330,000;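 active = inhibition of 50% or more; inactive = inhibition below 50%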;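 note: plate controls were induced DMSO wells for no effect and uninduced yeast grown without galactose for full effect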
tim10-1 inh: growth inhibitors of tim10-1 mutant yeast; S. cerevisiae tim10-1 ts strain growth, BacTiter-Glo, 24 h; inhibition, % at 20 µM; hit rate 2.2% among 330,000;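 active = inhibition of at least 40%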;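 note: mutant grown at 25 °C; 0% = DMSO wells with yeast and 100% = wells holding no yeast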
PfHsp90 yeast 2: reduces growth (ATP signal) of yeast expressing P. falciparum Hsp90. S. cerevisiae expressing PfHsp90, BacTiter-Glo ATP, 48 h; yeast lacking PDR1 and PDR3 efflux regulators. inhibition, % at 9.4 µM. hit rate 0.32% among 310,000. AID 504621;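 active = every replicate shows inhibition above about 80%, whatever the replicate mean, limit read from the data; inconclusive = mean inhibition reaches the set limit but some replicate falls short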;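 note: 0% = DMSO neutral controls and 100% = 20 µM radicicol positive controls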
tim10-1 confirm: confirmation of tim10-1 mutant yeast growth inhibitors; shares compounds with tim10-1 inh; S. cerevisiae tim10-1 ts strain growth, BacTiter-Glo, 24 h; inhibition, % at 20 µM; hit rate 56% among 7,400;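 active = inhibition of yeast growth at or above a set limit in either of two repeat tests at 20 µM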;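 note: tim10-1 mutant grown at permissive 25 °C to find synthetic lethal compounds; 0% = DMSO yeast wells and 100% = medium wells without yeast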
TIM10 conf: confirmation of TIM10 yeast growth inhibitors; S. cerevisiae tim10 strain growth, BacTiter-Glo luminescence, 24 h; inhibition, % at 10 µM; hit rate 63% among 4,600; shares compounds with TIM10 inh; AID 463215;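 active = inhibition of yeast growth at or above a set limit in either of two replicates at 10 µM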;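 note: this counterscreen used the strain with wild-type TIM10; 0% = yeast with DMSO and 100% = medium wells lacking yeast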
tim23-1 conf: confirmation of tim23-1 mutant yeast growth inhibitors. S. cerevisiae tim23-1 growth, BacTiter-Glo luminescence, 24 h. inhibition, % at 20 µM. hit rate 83% among 4,400. shares compounds with tim23-1 inh;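 active = inhibition above about 39% in either of two replicate wells at 20 µM, limit read from the data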;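 note: temperature-sensitive tim23-1 mutant grown at 25 °C; 0% = DMSO wells with yeast and 100% = medium wells without yeast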
Numbers without * were called inactive. Sampled rows, rich in hits. Any-hit rate of the full collection: about 4.6%.

COc1ccc2c(c1)N(C(=O)CN1C(=O)C3CCCCC3C1=O)C(C)(C)C=C2C (stereo not given) was read as SKKanGAS inh 2, TIM10 inh 33, tim23-1 inh 53*, NALP3 yeast inh 4, tim10-1 inh 51*, PfHsp90 yeast 2 -6, tim10-1 confirm 46* and tim23-1 conf 52*.
O=C(Nc1ccccc1Cl)c1ccccc1Oc1ccc(C(F)(F)F)cc1[N+](=O)[O-] was read as SKKanGAS inh 19, TIM10 inh 12, tim23-1 inh 56*, NALP3 yeast inh 13, tim10-1 inh 44*, PfHsp90 yeast 2 -12, tim10-1 confirm 36* and tim23-1 conf 51*.
`CCCNC(=O)c1cccc(S(=O)(=O)N2CC3(C)CC2CC(C)(C)C3)c1` (stereo not given) gave SKKanGAS inh -4, TIM10 inh 26, tim23-1 inh 59*, NALP3 yeast inh 18, tim10-1 inh 41*, PfHsp90 yeast 2 -86, tim10-1 confirm 33* and tim23-1 conf 49*.
CCN(C(=O)COC(=O)CNC(=O)c1ccc2ccccc2c1)C1CCS(=O)(=O)C1 (stereo not given) was read as SKKanGAS inh 0, TIM10 inh -5, tim23-1 inh 5, NALP3 yeast inh -9, tim10-1 inh -4 and PfHsp90 yeast 2 5.
`Cc1cccc(CSc2cccc3cccnc23)c1` gave SKKanGAS inh 43, TIM10 inh 37, tim23-1 inh 51*, NALP3 yeast inh 41, tim10-1 inh 46*, tim10-1 confirm 40* and tim23-1 conf 50*.
Screening Cc1ccc(C(=O)Nc2nc3ccccc3s2)s1 returned SKKanGAS inh -1, TIM10 inh 26, tim23-1 inh 19, NALP3 yeast inh 45, tim10-1 inh 6 and PfHsp90 yeast 2 5.
Screening N/C(=N\OC(=O)/C=C/c1ccccc1)c1ccncc1 returned SKKanGAS inh -34, TIM10 inh 13, tim23-1 inh 7, NALP3 yeast inh 2, tim10-1 inh 12 and PfHsp90 yeast 2 -6.
Cc1nn(-c2ccc(Cl)c(Cl)c2)c(=O)c2ccccc12 was read as SKKanGAS inh 2, TIM10 inh 9, tim23-1 inh 5, NALP3 yeast inh 0, tim10-1 inh 14 and PfHsp90 yeast 2 -33.
Screening O=C1c2ccccc2NC(c2ccc(Br)s2)N1O (stereo not given) returned SKKanGAS inh inconclusive, TIM10 inh 16, tim23-1 inh 27, NALP3 yeast inh 9 and tim10-1 inh -1.
For COc1ccc(-c2cc(-c3c(O)c(OC)c4occc4c3OC)[nH]n2)cc1OC the results were SKKanGAS inh -4, TIM10 inh 36, tim23-1 inh 53*, NALP3 yeast inh 10, tim10-1 inh 50*, PfHsp90 yeast 2 9, tim10-1 confirm 31* and tim23-1 conf 45*.
For O=C(Nc1ccccc1)c1ccc2c(c1)OCCO2 the results were SKKanGAS inh 6, TIM10 inh 29, tim23-1 inh 44, NALP3 yeast inh 37, tim10-1 inh -2 and PfHsp90 yeast 2 -11.
`Cc1csc(NC(=O)c2cc3c(s2)CCCCC3)n1` gave SKKanGAS inh 14, TIM10 inh 42*, tim23-1 inh 57*, NALP3 yeast inh -8, tim10-1 inh 46*, PfHsp90 yeast 2 23, tim10-1 confirm 39*, TIM10 conf 37* and tim23-1 conf 49*.
For COc1ccc(C/C(N)=N/OC(=O)c2cccs2)cc1 the results were SKKanGAS inh 4, TIM10 inh 77*, tim23-1 inh 85*, NALP3 yeast inh 4, tim10-1 inh 46*, PfHsp90 yeast 2 -36, tim10-1 confirm 63*, TIM10 conf 74* and tim23-1 conf 80*.
COc1ccc(-c2csc(Nc3ccccc3)n2)cc1 was read as SKKanGAS inh 3, TIM10 inh 61*, tim23-1 inh 54*, NALP3 yeast inh 14, tim10-1 inh 46*, tim10-1 confirm 37*, TIM10 conf 43* and tim23-1 conf 48*.
Cc1cc2cc(C=C(C#N)C#N)c(Cl)nc2cc1C was read as SKKanGAS inh 0, TIM10 inh 38, tim23-1 inh 62*, NALP3 yeast inh 18, tim10-1 inh 55*, PfHsp90 yeast 2 12, tim10-1 confirm 56* and tim23-1 conf 66*.
`CCc1cccc2c1NC(=O)C21N2CCCC2C(C(=O)c2ccc3ccccc3c2)C12C(=O)Nc1ccccc12` (stereo not given) gave SKKanGAS inh 13, TIM10 inh 69*, tim23-1 inh 51*, NALP3 yeast inh 20, tim10-1 inh 65*, PfHsp90 yeast 2 -8, tim10-1 confirm 70*, TIM10 conf 71* and tim23-1 conf 61*.
For O=C(Nc1ccc(O)cc1)c1ccccc1OCc1ccccc1 the results were SKKanGAS inh -2, TIM10 inh 37, tim23-1 inh 53*, NALP3 yeast inh 28, tim10-1 inh 45*, PfHsp90 yeast 2 -23, tim10-1 confirm 30 and tim23-1 conf 53*.
Cc1cc(C)n2nc(C(=O)OCC(=O)Nc3ccc(C)c(S(=O)(=O)N4CCOCC4)c3)nc2n1 was read as TIM10 inh -5, tim23-1 inh 5, NALP3 yeast inh 16, tim10-1 inh -7 and PfHsp90 yeast 2 6.
Screening COC(=O)c1ccc(COc2ccccc2/C=C(\C#N)C(=O)Nc2ccc(C)cc2C)cc1 returned SKKanGAS inh -4, TIM10 inh 12, tim23-1 inh 4, NALP3 yeast inh 18, tim10-1 inh 19 and PfHsp90 yeast 2 -2.
COc1cc(N=Nc2ccc3ccccc3c2)ccc1O was read as SKKanGAS inh -6, TIM10 inh 4, tim23-1 inh 63*, NALP3 yeast inh 34, tim10-1 inh 41*, PfHsp90 yeast 2 110*, tim10-1 confirm 13 and tim23-1 conf 2.
`CC(OC(=O)C1CC(=O)N(Cc2ccccc2)C1)C(=O)Nc1cccc(C#N)c1` (stereo not given) gave SKKanGAS inh -14, TIM10 inh -2, tim23-1 inh -1, NALP3 yeast inh 16, tim10-1 inh 3 and PfHsp90 yeast 2 -16.
`CC(C)N(CCC(=O)c1ccc2ccccc2c1)Cc1ccccc1` gave TIM10 inh 28, tim23-1 inh 58*, NALP3 yeast inh -19, tim10-1 inh 92*, PfHsp90 yeast 2 114*, tim10-1 confirm 92* and tim23-1 conf 86*.
Cc1cccc(N2C(=O)/C(=C\c3ccc(OC(F)F)cc3)c3ccccc3C2=O)c1 was read as SKKanGAS inh -4, TIM10 inh 34, tim23-1 inh 68*, NALP3 yeast inh -1, tim10-1 inh 51*, PfHsp90 yeast 2 97*, tim10-1 confirm 25 and tim23-1 conf 58*.

Assay outcomes deposited in PubChem BioAssay by several laboratories.
